Results: ChEMBL document CHEMBL3988442, “University of Dundee, Small-Polar-MMV Screening Library” (2021)
The whole screen tested about 48,000 compounds, of which about 13,000 (27%) showed an effect of 50% or more. The list shows a part of the results.

Test system: Wolbachia pipientis
Assay: Anti-Wolbachia Cell-Based Screen
Type: functional
Set-up: scale not given: in the data most compounds retested in dose-response had high values
Conditions: 5 µM

SMILES	Percent Effect
Cc1ccc(S(=O)(=O)NCCNC(=O)c2ccoc2)cc1C	3.538%
Cc1cc(N)nc(SC2CCCN(Cc3ccccc3)C2=O)n1 (stereo unspecified)	-26.38%
Cc1cnn(CC2CCCN2Cc2nccn2C)c1 (stereo unspecified)	-1.089%
O=C(Nc1cccs1)N1CC(c2nc(C3CC3)no2)C1	10.74%
Cc1ccc([C@@H]2CN(C(=O)c3cc(C)n[nH]3)C[C@H]2NC(=O)C2CC2)cc1	4.814%
COc1ccccc1-c1nnc([C@H]2CCN(C(C)=O)C2)o1	4.286%
COC(=O)CCCN(C)C(c1cccnc1)c1ccc(F)cc1F (stereo unspecified)	-20.53%
Cc1nc2c(c(NCc3cnc4c(c3)CCC4)n1)CNC2	90.56%
Cc1cccc(-n2nc(CC(C)C)nc2CS(C)(=O)=O)c1	2.26%
COc1ccc(CN2C[C@H](O)C[C@H]2c2nc(-c3ccccc3)no2)cc1	10.67%
Cc1occc(=O)c1OCc1noc(C(=O)NCC2CC2)n1	118%
Cc1cccc(-n2nc(CC(C)C)nc2CCCC(N)=O)c1	10.56%
Cc1ccc(-c2nc(CC(=O)NCC3CCOC3)cs2)o1 (stereo unspecified)	7.713%
CC(C)n1nnc2c(sc3nc(N4CCOCC4)c4c(c32)CCC4)c1=O	121.1%
Cc1ccccc1C(=O)N1Cc2c(Cn3ccnc3)nn(C)c2C1.O=C(O)C(F)(F)F	-9.207%
CCC(=O)N1CCC(c2nc(N3CCCC3)ncc2S(C)(=O)=O)CC1	99.88%
COc1cc(S(=O)(=O)N2CCCc3ccccc32)cc(C(=O)O)c1OC	4.14%
O=S1(=O)NCC2(CCCN(Cc3cccnc3)C2)Oc2ncccc21 (stereo unspecified)	131.9%
Cc1cccc(NC2CCN(C(=O)Nc3ccccn3)CC2)n1	83.84%

SMILES	Percent Effect
CCc1nc(C2CCCN(c3nccc(N4CCCC4)n3)C2)no1 (stereo unspecified)	-11.44%
Cc1ccc(-c2nc(CN3CCc4c(ncn4C)C3)cs2)o1	0.8085%
Cl.Cl.NCC(=O)N1CCCC(c2cncc(Nc3ncccn3)n2)C1 (stereo unspecified)	-7.502%
CN(Cc1ccco1)C(=O)CN1CCN(C)c2ccccc2C1	-2.251%
O=C(CN1CCc2c(ncn2C2CC2)C1)NC1CC1	-2.463%
CN1CCN(C(=O)c2ccc(Cn3cc(Br)cn3)cc2)CC1	-6.635%
CN1CC2(CCCCN2C(=O)c2ccsc2)CC1=O (stereo unspecified)	106.9%
CCN(CC)C1CCN(C(=O)NCc2c(C)noc2C)CC1	-4.062%
O=C1CC(N(C(=O)c2ccc3[nH]c4c(c3c2)CCCC4)C2CC2)C(=O)N1 (stereo unspecified)	7.465%
CC(C)Nc1nc2c(c(NC3CC3)n1)CN(C(=O)c1ccsc1)CC2	4.633%
CCCn1cc2c(C(F)F)cc(SCC(=O)O)nc2n1	93.6%
COCCc1noc(CN(C)c2nccc(C)n2)n1	10.01%
CN(CCC#N)C(=O)CN1CCCN(Cc2noc(C3CC3)n2)CC1	-26.77%
Cc1cnccc1CN1CC[C@@](C)(O)[C@H](Oc2ccccc2)C1	-3.171%
Cc1nn(CC(=O)NCC2(C(N)=O)CCOCC2)c(C)c1Cl	113.9%
CN(CC(=O)N1CCN(c2ccccc2F)CC1)c1cnccn1	4.093%
FC(F)(F)C1CN(c2nc(-c3ccccc3)no2)CCO1 (stereo unspecified)	1.85%
CC(c1nc(C2CC2)no1)N1CCN(Cc2ccccc2F)CC1 (stereo unspecified)	3.653%
Cc1nc2sccn2c1CNc1ccc(C(=O)O)cc1	3.655%

SMILES	Percent Effect
CCc1cc(NCc2cccnc2N2CCCCC2)n2ncnc2n1	-26.62%
COc1ccc(OC)c(C2CCN(C(=O)C3CCN(C(C)C)CC3)C2)c1 (stereo unspecified)	-6.334%
CCN1CCN(C(=O)c2cnc3c(cnn3C3CCCC3)c2)CC1	83.11%
O=C(c1ccccn1)N1CCc2ncnc(-c3ccncc3)c2CC1	88.26%
CN(C)C(=O)Cn1c2c(ccc1=O)CC(NCc1cccnc1)CC2 (stereo unspecified)	-16.54%
FC(F)(F)COCCN1CCc2cncnc2C1	-42.17%
Cc1ccc(NCc2ccccc2C#N)cc1-n1cnnn1	14%
O=C(c1cccc(O)c1)N1C[C@@H](CN2CCCCC2)[C@@H](CO)C1	36.38%
c1cnnc(NCC2CN(CCN3CCCCC3)CCO2)c1 (stereo unspecified)	-1.688%
CCOC(=O)C1CC2(CCCC2)N2CCC(=O)N12 (stereo unspecified)	94.86%
CCn1ccnc1CN1CCCC(CO)(CCCc2ccccc2)C1 (stereo unspecified)	6.615%
CN1[C@@H](C(=O)NCC2CC2)C[C@@H]2CN(Cc3ccsc3)C[C@@H]21.O=C(O)C(F)(F)F.O=C(O)C(F)(F)F	95.65%
O=c1c(-c2ccnc(N3CCC[C@H]3CO)n2)cnc2sccn12	102.3%
O=C(CC1CCCC1)N1C[C@@H]2CN(Cc3ccoc3)CCO[C@@H]2C1	-9.792%
CN1CC(c2ccccc2)CC2(CCN(CC(=O)N(C)C)CC2)C1 (stereo unspecified)	-1.357%
CN(C)CCn1c(=O)oc2ccc(NC(=O)C3CCCO3)cc21 (stereo unspecified)	1.023%
O=C(NCc1cccnc1)NCC(O)c1cccc(C(F)(F)F)c1 (stereo unspecified)	-14.42%
Cc1cnc(N2CC[C@H]3[C@@H]2CCC(=O)N3c2ccccc2)nc1.O=C(O)C(F)(F)F	112.6%
